Compound activity (PubChem)
Most compounds without a hit are left out; they make up all but 4.2% or so of the library.
ClpP mod = qHTS Assay for Activators of ClpP. ATP-dependent Clp protease proteolytic subunit (Bacillus subtilis (strain 168)), P80244. purified B. subtilis ClpP, FRET peptide cleavage, 20 min. Potency, µM (top dose mostly 57.5 µM), for inactives: top-dose activity change, negative = active. hit rate 1.9% among 340,000. AID 651965, 2013; active = well fitted falling curve with a large enough effect; inconclusive = small, poorly fitted or top-dose-only effect; inactive = no such curve, though single readings can be large or run the other way; note: potency is the fitted concentration of half-maximal effect; the source files actives as falling curves though it sought activators and does not explain the sign; nearly all actives have a fitted effect of over 65% in size
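Purified B. subtilis ClpP, 10 microg/mL final in Tris/HCl pH8 with KCl, BSA, glycerol and Tween-20, cleaved an Abz/nitrotyrosine-quenched decapeptide. Fluorescence (ex 320, em 430) was read at 0 and 20 min at room temperature. Delta was normalized to 5.8 microM ADEP and DMSO/no-enzyme controls.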
uPA surface inh = cell surface uPA generation inhibition. cell surface uPA generation assay, qHTS. Potency, µM (titrated, usually from 38.3 µM), inactives show top-dose activity change, negative = inhibition, usual class: inhibitors. hit rate 0.31% among 330,000. AID 540303; active = well fitted inhibition curve with a large enough effect; inconclusive = small, poorly fitted or top-dose-only effect; inactive = no such curve, though single readings can be large or run the other way; tested in mouse RAW 264.7 cells; note: potency is the fitted concentration of half-maximal effect; % is set by controls: 0 for no effect and ±100 for the full control effect; nearly all actives have a fitted effect of over 55% in size
Sfp inh = inhibitors of Bacillus subtilis Sfp phosphopantetheinyl transferase | Potency, µM, without a hit: largest response in the series, negative = inhibition, most hits filed as inhibitors | AID 1490 | Q9F4F7 | hit rate 3.5% among 310,000 | Biochemical Sfp PPTase activity, qHTS;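 note: the enzyme is Sfp with the accession as filed and its product quenches rhodamine fluorescence; potency is the fitted concentration of half-maximal effect; 0% = enzyme reaction without inhibitor and -100% = no enzyme wells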
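Sfp 15 nM + cpd, 15 min RT; start w/ rhodamine-CoA 5 uM, BHQ-2-YbbR 12.5 uM (final); 50 mM Hepes pH 7.6, 10 mM MgCl2, 0.01% NP-40, 0.01% BSA; read 525/598 nm at 0 and 30 min.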
TCR activator = activates T cell receptor signaling. primary human leukocytes, anti-CD3, IL-2 HTRF, 48 h. Potency, µM (titrated, usually from 9.22 µM), for inactives: top-dose activation of IL-2 secretion, most hits filed as activators. 330,000 tested, under 10 active. AID 504894; note: % of control where 0% means no effect
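Human primary leukocytes + a-CD3 beads + cpd, 48 hr; IL-2 in supernatant by HTRF (ex 320nm / em 665nm). No co-stimulatory signal supplied.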
The depositor's hits bear a star; ? = inconclusive; / = no result shown; ! = repeats disagree; [ ] = another dose, or the depositor's remark. Unless noted, calls come from the whole dose curve; as a rule, active = well fitted curve in the direction sought with a large enough effect; inconclusive = small, poorly fitted or top-dose-only effect, or another doubt; inactive = no such curve, though single readings can be large; an effect the other way counts as inactive or inconclusive.

SMILES	ClpP mod	uPA surface inh	Sfp inh	TCR activator
CCOC(=O)CSc1nnc(CSc2nc(C)cc(C)n2)n1Cc1ccco1	0.5%	3.5%	20µM*	7.5%
COc1ccc(C(=O)Nc2ccc(N3CCCC3)cc2)cc1	1.6%	0.5%	79.4µM*	1.2%
CC(C)c1ccc2nc3sc(C(=O)N4CCc5ccccc5C4)c(N)c3cc2c1	-2.5%	-2.8%	-30.0%	1.6%
Cc1ccc(N2C(=O)C(CN3CCCC3)C2c2ccccc2)cc1 (stereo not given)	/	9.8%	18.7%	-4.4%
CCc1ccc(-c2cn3c(n2)sc2cc(C(=O)NCCC4=CCCCC4)ccc23)cc1	25.1µM*	/	/	/
COc1ccc([C@H]2CC(=O)C=C(c3cc(C=O)ccc3OC)C2)cc1	-4.6%	6.31µM*	/	-7.9%
CC(=O)Nc1ccc2[nH]c3ccccc3c2c1	-20.1%	-3.1%	2.3%	2.0%
COc1ccc(-n2ncc3c(NC(C)(C)CO)ncnc32)cc1	-16.0%	/	/	/
CS(=O)(=O)/C(C#N)=C/c1c(-c2ccccc2)nc2n1CCS2	-0.9%	-2.4%	2.6%	3.9%
COc1cc(OC)cc(C(=O)N2CCN(Cc3ccccc3[N+](=O)[O-])CC2)c1	/	-1.2%	50.1µM*	-2.3%
Cc1c(Cl)cccc1NC(=O)CSc1ncccc1C(=O)Oc1ccccc1Cl	0.9%	/	/	/
CCOc1cc(/C=N/NC(=O)Cn2nc([N+](=O)[O-])cc2C)ccc1OCc1ccc(F)cc1	3.8%	-1.1%	44.7µM*	-3.7%
Cc1cc(C)nc(N/N=C/C2=C(N3CCOCC3)C(=C\c3ccc(Cl)cc3)/CC2)n1	/	-2.7%	-28.5%	-1.7%[46.1 µM]
COCCCn1c(C)cc(C(=O)COC(=O)C23CC4CC(CC(O)(C4)C2)C3)c1C	28.2µM*	-6.4%	/	4.8%
COc1ccc(-c2nc(C#N)c(NCCc3ccccc3)o2)cc1OC	6.31µM*	-6.6%	-10.4%	5.6%
COc1ccc(OC)c(CCNC(=O)Cn2sc3nc(C)cc(C)c3c2=O)c1	/	/	1.41µM*	/
CC(=O)NC1[C@H]([C@H](O)[C@H](O)CO)OC(C(=O)O)=C[C@H]1N=C(N)N (stereo not given in full)	/	/	7.2%	/
CC(=O)Nc1ccc(S(=O)(=O)NNC(=S)NCc2ccco2)cc1	1.9%	?	44.7µM*	7.4%
O=C(NCc1ccccc1)Nc1cccn(Cc2cccc(F)c2)c1=O	35.5µM*	-0.4%	10.4%	1.1%[46.1 µM]
CCC(=O)NC1=C(NC(C)c2ccccc2)C(=O)c2ccccc2C1=O (stereo not given)	-5.9%	-3.7%	-17.4%	7.7%
CN1c2ccccc2-c2nc3ccccc3n2C1c1ccncc1 (stereo not given)	20µM*	5.6%	7.2%	-3.1%
CCOc1ccc(NC(=O)c2oc3ccccc3c2NC(=O)COc2cccc(OC)c2)cc1	32.7%	/	/	/
O=C(OC1CCOC1=O)C1CCN(S(=O)(=O)c2c(Cl)cccc2Cl)CC1 (stereo not given)	-5.5%	1.9%	/	3.2%
O=C(NC1CCCCCC1)C(=S)NCc1ccccc1	0.4%	6.3%	56.2µM*	/
O=C(NCCc1csc2nc(-c3ccc(F)cc3)nn12)c1ccco1	-2.5%	/	/	/
SMILES	ClpP mod	uPA surface inh	Sfp inh	TCR activator
Cc1cc(-c2n[nH]c(=S)n2Cc2ccco2)n(C)n1	-13.1%	6.8%	50.1µM*	-0.1%[46.1 µM]
O=[S+]([O-])([O-])c1ccc2c(c1)cc([S+](=O)([O-])[O-])c1nn(-c3ccc(/C=C/c4ccc(-n5nc6c([S+](=O)([O-])[O-])cc7cc([S+](=O)([O-])[O-])ccc7c6n5)cc4[S+](=O)([O-])[O-])c([S+](=O)([O-])[O-])c3)nc12	4.1%	/	/	/
O=C(O)c1ccc(NC2=C(Cl)C(=O)c3ccccc3C2=O)cc1	1.9%	-13.3%	22.4µM*	6.4%
CC(C)CN1C(=O)/C(=C/c2ccco2)NC1=S	0.8%	6.8%	35.5µM*	-1.2%[46.1 µM]
Cc1ccc(/C=N/c2sc3c(c2C#N)CCCCC3)o1	0.8%	-2.9%	50.1µM*	3.5%
Cc1ccc(S(=O)(=O)N2CCN(Cc3ccccc3)CC2)c(C)c1NS(C)(=O)=O	-4.3%	/	/	/
c1ccc(-c2ccc3ccccc3n2)cc1	0.0%	-21.3%	/	1.5%
S=c1nccc(-c2ccc(Cl)cc2)[nH]1	-2.5%	2.7%	-10.6%	0.3%
Nc1nc(SCC(=O)c2ccc(Oc3ccccc3)cc2)n[nH]1	-2.0%	/	50.1µM*	0.8%
CC(NCC1(N2CCOCC2)CCCCC1)C(=O)Nc1ccc(Cl)cc1Cl (stereo not given)	-1.9%	-7.0%	56.2µM*	4.6%
